Compound activity as filed in PubChem.
TGFb inhibitor – qHTS for Inhibitors of TGF-b; HepG2 CAGA-GFP TGF-b/SMAD3 reporter, GFP fluorescence, 18 h; TGF-beta stimulated, 500 pg/mL final; Potency, µM (highest dose often 46.1 µM), inactives show at the highest dose activity, negative = inhibition, usual class: inhibitors; actives 1.2% (n = 410,000); note: % is set by controls: 0 for no effect and ±100 for the full control effect; nearly all actives have a fitted effect of over 65% in size
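HEPG2 CAGA-GFP cells (1000/well, DMEM with 1% FBS) were pre-incubated 2 h at 37 degrees C, given compound by pin tool, then stimulated with TGF-beta at 500 pg/mL final for 18 h before per-cell GFP fluorescence imaging.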
HepG2 tox-1 – qHTS for Inhibitors of TGF-b: Cytotox Counterscreen. HepG2 CAGA-GFP viability, ATP luminescence, 18 h. Potency, µM (series often up to 46.1 µM), for the others: top-dose activity change, negative = cytotoxicity, actives largely listed as cytotoxic. actives 0.76% (n = 410,000)
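HepG2 CAGA-GFP cells (1000/well, DMEM with 1% FBS) received compound, then TGF-beta at 500 pg/mL final, and were incubated 18 hours at 37 degrees C. Viability was read by CellTiter-Glo luminescence. Media-only wells were set as complete cell-killing and DMSO as no toxicity.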
HTT cytoprotect – qHTS Multiplex Assay to Identify Dual Action Probes in a Cell Model of Huntington: Cytoprotection (ATP) | PC12 HTT-Q103 induced, cytoprotection, ATP luminescence, 40 h | Potency, µM (titrated, usually from 56.4 µM), for inactives: cytoprotection (ATP increase), usual class: activators | actives 0.14% (n = 230,000) | AID 1471, 2008; note: % of control where 0% means no effect; nearly all actives have a fitted effect of over 45% in size
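ATP quantification (ATPlite) reports survival of PC12 cells in which tebufenozide, 100 nM final, switches on Htt exon 1 with 103 glutamines linked to GFP; compounds are titrated.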
ATXN viability – Viability Counterscreen for Primary qHTS for Inhibitors of ATXN expression | actives 0.49% (n = 400,000) | AID 651635, 2014 | Potency, µM (doses to about 56.7 µM), actives largely listed as cytotoxic | S2 cells (HEK-293 line with an ATXN2-luciferase reporter) viability, CellTiter-Fluor protease fluorescence, 24 h; note: nearly all actives have a fitted effect of over 40% in size
ATXN2 expr inh – Primary qHTS for Inhibitors of ATXN expression. HEK-293 ATXN2-luciferase reporter, luminescence, 24 h. Potency, µM (titrated, usually from 57 µM), inactives show at the top dose activity change, negative = inhibition, usual class: inhibitors. actives 0.72% (n = 360,000); note: % is set by controls: 0 for no effect and ±100 for the full control effect; nearly all actives have a fitted effect of over 55% in size
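ATXN2-luciferase reporter cells (luciferase flanked by upstream and downstream ATXN2 gene portions) were treated 24 h at 37 °C with compounds at up to 57 uM. SteadyGlo luminescence gave expression; GF-AFC fluorescence gave viability.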
HttQ103 aggreg – qHTS Multiplex Assay to Identify Dual Action Probes in a Cell Model of Huntington: Aggregate Formation (GFP) | PC12 HttQ103-GFP aggregates, Acumen cytometry, 40 h | Potency, µM (top dose mostly 46.1 µM), inactives show at the top dose activity change, negative = inhibition, hits mostly inhibitors | actives 1.1% (n = 220,000) | AID 1688, 2009; note: % is set by controls: 0 for no effect and ±100 for the full control effect; nearly all actives have a fitted effect of over 60% in size
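Ecdysone-promoter PC12 model expressing HTT exon 1 Q103 fused to GFP, induced by tebufenozide at 100 nM final. Compounds titrated; aggregates sized 1–25 µm scored on a 488 nm laser cytometer.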
TGFb confirm – qHTS for Inhibitors of TGF-b: Confirmation of Cherry Picks; HepG2 CAGA-GFP TGF-b reporter, GFP fluorescence, 18 h; cells stimulated with TGF-beta, 500 pg/mL; shares compounds with TGFb inhibitor; AID 720534, 2013; actives 63% (n = 1,600); Potency, µM (highest dose often 46.1 µM), without a hit: at the top dose activity, negative = inhibition, most hits filed as inhibitors; note: % is set by controls: 0 for no effect and ±100 for the full control effect; nearly all actives have a fitted effect of over 65% in size
HepG2 tox-2 – qHTS for Inhibitors of TGF-b: Cytotox Counterscreen for Cherry Picks; shares compounds with TGFb inhibitor; HepG2 CAGA-GFP viability, ATP luminescence, 18 h; cells stimulated with TGF-beta, 500 pg/mL; Potency, µM (series often up to 46.1 µM), for the others: top-dose activity, negative = cytotoxicity, hits mostly inhibitors; actives 27% (n = 1,600); AID 720535, 2013; note: % is set by controls: 0 for no effect and ±100 for the full control effect; nearly all actives have a fitted effect of over 70% in size
TGFb CCL64 inh – qHTS for Inhibitors of TGF-b: CCL64 Cells Orthogonal Assay for Cherry Picks | shares compounds with TGFb inhibitor | CCL64 CAGA-GFP reporter, TGF-b stimulated, GFP fluorescence, 18 h | Potency, µM (doses to about 46.1 µM), for inactives: at the highest dose activity, negative = inhibition, most hits filed as inhibitors | actives 41% (n = 1,600); note: nearly all actives have a fitted effect of over 65% in size
TGFb COP inh – qHTS for Inhibitors of TGF-b: Hit Validation in HepG2 Cells using COP promoter; actives 3% (n = 1,600); shares compounds with TGFb inhibitor; Potency, µM (highest dose often 46.1 µM), for the others: at the top dose activity, negative = inhibition, most hits filed as inhibitors; HepG2 COP-GFP TGF-b reporter, GFP fluorescence, 18 h; cells stimulated by added recombinant TGF-beta; note: nearly all actives have a fitted effect of over 70% in size
The depositor's hits bear a star; i = inactive; ? = inconclusive; nt = no result shown; [ ] = dose if it differs, or a comment. Sampled rows, rich in hits. Any-hit rate of the full collection: about 2.8%. Calls come from the whole dose curve; as a rule, active = well fitted curve in the direction sought with a large enough effect; inconclusive = small, poorly fitted or top-dose-only effect, or another doubt; inactive = no such curve, though single readings can be large; an effect the other way counts as inactive or inconclusive. Potency is the fitted concentration of half-maximal effect.

SMILES	TGFb inhibitor	HepG2 tox-1	HTT cytoprotect	ATXN viability	ATXN2 expr inh	HttQ103 aggreg	TGFb confirm	HepG2 tox-2	TGFb CCL64 inh	TGFb COP inh
CCCC(=O)Nc1ccc(O)c(C(C)=O)c1	nt	nt	nt	i	8%	nt	nt	nt	nt	nt
COc1ccc(/C=N/NC(=O)c2ccc(Br)cc2)c(OC)c1	5%	-11%	-27%	i	0%	-12%	nt	nt	nt	nt
COc1ccc(-c2nc3c4ccccc4ccn3c2Cc2ccc(C)cc2)cc1OC	13µM*	-13%	nt	?	16%	nt	26µM*	-17%	18µM*	15%
CCc1nnc(NC(=O)c2ccc(S(=O)(=O)N(CCOC)CCOC)cc2)o1	-18%	-19%	-5%	i	-12%	5%	nt	nt	nt	nt
COc1ccc(OCCNC(=O)C2(C)CCN2Cc2ccc(SC)cc2)cc1 (stereo unspecified)	?	-19%	nt	i	?	nt	nt	nt	nt	nt
COc1ccc(-c2nc3c(c4c2C[C@H](c2ccccc2)OC4)CN(S(=O)(=O)c2ccc(C#N)cc2)CC3)c(C)c1	nt	nt	-16%[10 µM]	nt	nt	nt	nt	nt	nt	nt
O=C1[C@@H](Oc2ccccc2)[C@@H](c2cnc3ccccc3c2)N1c1ccccc1	11µM*	-22%	nt	?	-29%	nt	21µM*	-8%	16µM*	-8%
CN(C)c1ccc(-c2nc3ncc(Cl)c(N4CCN(CC(=O)Nc5nccs5)CC4)c3[nH]2)cc1	nt	nt	nt	nt	14%	nt	nt	nt	nt	nt
O=C(/C=C/c1ccccc1)NC(NC(=S)Nc1ccc(Cl)cc1)C(Cl)(Cl)Cl (stereo unspecified)	?	-39%	-59%	i	?	-16%	nt	nt	nt	nt
CC(=O)Nc1ccc(NC2=C(Cl)C(=O)c3ccccc3C2=O)cc1	3.5µM*	3.5µM*	-170%	nt	?	?	5.2µM*	15µM*	2.9µM*	?
O=C(Nc1ccc(Oc2ccnc3[nH]ccc23)c(F)c1)c1cccn(-c2ccc(F)cc2)c1=O	nt	nt	nt	nt	-19%	nt	nt	nt	nt	nt
O=C1C(Cl)=C(NCCCN2CCOCC2)C(=O)c2ccccc21	?	-42%	nt	?	?	nt	nt	nt	nt	nt
O=c1[nH]c2ccccc2cc1-c1nnn(-c2ccc(Cl)c(Cl)c2)n1	?	-17%	nt	i	-1%	nt	-3%	7%	7%	2%
CCOC(=O)N(C)c1c(CC)nc2c(OCc3ccc(C(F)(F)F)cc3)cccn12	?	-12%	nt	i	?	nt	?	-19%	4%	0%
CCc1ccc2[nH]c(=O)c(C3C(C#N)=C(N)Oc4c3ccc3cccnc43)cc2c1 (stereo unspecified)	?	-4%	-46%	i	?	?	nt	nt	nt	nt
COc1ccc(COc2cc(-c3cccc(OC)c3)nc3ccc(N)cc23)cc1	7.1µM*	-1%	-320%	nt	-9%	-17%	3.3µM*	-19%	1.8µM*	-20%
Oc1ccc(C[C@H]2CN([C@@H](Cc3ccc(O)cc3)CN3CCC[C@@H]3CN3C(=S)NC[C@@H]3Cc3ccccc3)C(=S)N2CC2CCCCCC2)cc1	10µM*	-45%	nt	8.9µM*	10µM*	nt	23µM*	?	8.2µM*	67%
Cc1ccccc1C(=O)c1cccn1CC(=O)NCCCN1CCCCC1	0%	-3%	nt	i	3%	nt	nt	nt	nt	nt
O=c1[nH]/c(=C/c2ccc3c(c2)OCO3)c(=O)[nH]/c1=C\c1ccc2c(c1)OCO2	0%	-29%	nt	nt	nt	nt	nt	nt	nt	nt
FC(F)(F)c1cccc(NC(=S)NNC(=S)Nc2cccc(C(F)(F)F)c2)c1	nt	nt	-2%[10 µM]	nt	nt	-5%[9.22 µM]	nt	nt	nt	nt
COc1ccc(C2=NN(C(=O)COC(=O)c3ccc(S(C)(=O)=O)c([N+](=O)[O-])c3)C(c3ccco3)C2)cc1 (stereo unspecified)	8.9µM*	8.9µM*	nt	nt	?	nt	?	?	2.9µM*	?
CCc1ccc(OCCCCn2c(CCNC(=O)C3CCCCC3)nc3ccccc32)cc1	-9%	-14%	nt	nt	nt	nt	nt	nt	nt	nt
Nc1nn(S(=O)(=O)c2ccccc2)cc1-c1ccc([N+](=O)[O-])cc1	?	-19%	-9%[10 µM]	i	-13%	6%	16µM*	0%	-29%	-1%
Cc1cncc(C(=O)O)[n+]1[O-]	nt	nt	-1%	nt	nt	1%	nt	nt	nt	nt
O=C(c1ccc(F)cc1)C(CN1CCOCC1)c1ccccc1 (stereo unspecified)	3.5µM*	18µM*	32µM*	nt	?	26%[9.22 µM]	7.3µM*	16µM*	3.7µM*	?
ON=C1c2ccccc2-c2ccc(F)cc21	1.6µM*	-16%	nt	i	11%	nt	9.2µM*	?	-24%	55%
COc1ccc(-c2nc(NC(=O)C3CC(=O)N(c4ccc5c(c4)OCCO5)C3)sc2C)cc1 (stereo unspecified)	11µM*	-1%	nt	?	13µM*	-2%	6.5µM*	?	?	31%
Cc1ccc(N(CC(O)Cn2c3ccccc3c3ccccc32)S(C)(=O)=O)cc1 (stereo unspecified)	?	-52%	-62%[10 µM]	i	-6%	-15%	nt	nt	nt	nt
CC(NC(=O)C1CCCN1S(=O)(=O)c1ccccc1)c1ccccc1 (stereo unspecified)	?	-28%	nt	i	-13%	nt	?	7%	9%	1%
